High-throughput results (PubChem)
Most compounds without a hit are left out; they make up all but 2.5% or so of the library.
LEDGF integ inh: blocks HIV-1 LEDGF/p75-dependent DNA integration; TR-FRET IN-LEDGF/p75 DNA integration, Eu/Cy5; inhibition, % at 3.7 µM; 370,000 tested, 0.64% active; AID 743269;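 active means inhibition above the screen-wide mean plus 3 SD, cut at about 13% in these data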;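 further: signal is the Cy5 over europium emission ratio at 671 and 618 nm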
MBD2 DNA inh: MBD2-methylated oligo binding inhibition | Q9UBB5 | TR-FRET, MBD2 binding to methylated oligonucleotide | inhibition, % at 4.4 µM | 370,000 tested, 0.31% active; in the data active means inhibition above about 13%
UHRF1 MBD2 ctr: UHRF1 methyl-DNA binding inhibition; Q96T88; UHRF1 binding to methylated oligo, TR-FRET; inhibition, % at 4.4 µM; 370,000 tested, 0.75% active; AID 687016; in the data active means inhibition above about 21%;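 further: UHRF1 SRA domain binding a hemimethylated CpG hairpin DNA probe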
PRMT1 FP inh: blocks human protein arginine methyltransferase 1 | Q99873 | recombinant PRMT1, activity-based probe fluorescence polarization | inhibition, % at 2.79 µM | 370,000 tested, 1.3% active;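 active means inhibition above about 21% made by adding two undisclosed values, limit read from the data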
Target sequence (Q99873 whole entry, looked up): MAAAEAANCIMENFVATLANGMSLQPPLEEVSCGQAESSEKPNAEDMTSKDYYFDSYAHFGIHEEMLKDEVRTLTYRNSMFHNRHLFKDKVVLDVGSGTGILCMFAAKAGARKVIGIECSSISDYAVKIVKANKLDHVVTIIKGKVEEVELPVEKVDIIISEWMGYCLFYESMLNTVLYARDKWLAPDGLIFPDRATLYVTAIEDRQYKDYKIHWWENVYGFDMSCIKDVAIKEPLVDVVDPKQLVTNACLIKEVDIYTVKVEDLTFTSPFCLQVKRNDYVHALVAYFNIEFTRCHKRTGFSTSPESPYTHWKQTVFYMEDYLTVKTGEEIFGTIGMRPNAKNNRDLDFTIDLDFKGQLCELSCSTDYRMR
PRMT1 confirm: confirmation of human PRMT1 inhibitors; shares compounds with PRMT1 FP inh; recombinant His-PRMT1, activity-based probe fluorescence polarization; inhibition, % at 2.79 µM; 3,300 tested, 42% active; AID 687036;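 active means mean inhibition across replicates above the hit cutoff derived for the earlier primary screen, cut at about 22% in these data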
Each line names hits and unclear results; the compound was inactive in the other large screens (follow-up assays come after a bar, where shown).

O=c1[nH]c(=O)n(CCC2=CCCCC2)c(O)c1/C=N/Nc1ccccc1	PRMT1 FP inh 22
CCOc1ccc(Br)c(C2(O)CC(C)N(C)CC2C)c1 (stereo not drawn)	none
O=C1NC(=O)N(Cc2cccs2)C(=O)/C1=C/c1ccc(N2CCOCC2)cc1	none
COC(=O)C1=C(C(=O)OC)C2OC1c1cc3ccccc3cc12	PRMT1 FP inh 64 | PRMT1 confirm 46
CCN(CC)P(=S)(c1c(C)nc2ccccn12)c1c(C)nc2ccccn12	PRMT1 FP inh 24
CCOC(=O)N(c1ccccc1)P1(=S)OCCO1	none
CN1C(=O)C(=Cc2ccc(N3CCCCCC3)o2)C(=O)N(C)C1=S	none
O=C1NC2C(O)C(O)C(O)C(O)C2c2cc3c(c(O)c21)OCO3 (stereo not drawn)	none
CC(NC1CCCCC1)C(O)C12CC3CC(CC(C3)C1)C2 (stereo not drawn)	none
Cc1cccc(N2C(=O)/C(=C/c3ccc(N4CCN(C)CC4)o3)C(=O)NC2=S)c1C	LEDGF integ inh 14
CN1C(=O)NC(=O)/C(=C/c2ccc(C(=O)O)cc2)C1=O	PRMT1 FP inh 31 | PRMT1 confirm inactive
C=C1C(=O)OC2CC3(C)OC3C3OC3C3=CC(OC3=O)C12 (stereo not drawn)	PRMT1 FP inh 44 | PRMT1 confirm 40
NS(=O)(=O)c1ccc(-c2ccc(C=C3C(=O)NC(=S)NC3=O)o2)cc1	PRMT1 FP inh 47 | PRMT1 confirm 68
CC12CCC(O)CC1CCC1C2CCC2(C)C(C(=O)CO)CCC12 (stereo not drawn)	none
CCc1ccc(/C=C(/C#N)C(N)=S)cc1	PRMT1 FP inh 30 | PRMT1 confirm inactive
CC1=C(O)C(=O)C=C2C1=CC=C1C2(C)CCC2(C)C3CC(C)(C(=O)O)CCC3(C)CCC12C (stereo not drawn)	PRMT1 FP inh 35 | PRMT1 confirm 50
O=C(O)c1ccccc1-c1ccc(C=C2C(=O)N(c3ccccc3)C(=S)N(c3ccccc3)C2=O)o1	PRMT1 FP inh 39 | PRMT1 confirm 59
CCOc1cccc(=NC2CCCCC2)c2c(C)n(C)c(C)c12	PRMT1 FP inh 47 | PRMT1 confirm inactive
O=C1NC(=O)N(c2ccccc2)C(=O)/C1=C\c1ccc([N+](=O)[O-])s1	none
O=c1[nH]sc2cc(F)ccc12	PRMT1 FP inh 73 | PRMT1 confirm 69
O=c1[nH]c(=O)n(C2CCCCCC2)c(O)c1C=NCc1cccnc1	none
S=P(NCCSCc1ccccc1)(N1CC1)N1CC1	PRMT1 FP inh 29 | PRMT1 confirm inactive
COc1ccc(C(C)=O)cc1Cc1c(O)[nH]c(=S)[nH]c1=O	PRMT1 FP inh 28 | PRMT1 confirm inactive
Clc1cccc(N2Cc3cc(-c4ccccc4)ccc3-n3nncc3C2)c1	LEDGF integ inh 67
COC(=O)C1=C(c2ccc3ccccc3c2)C[C@@H]2CC[C@H]1N2C	none
CN(C)C(=S)SSC(=S)N(C)C	PRMT1 FP inh 87 | PRMT1 confirm 102
Clc1cccc(N2Cc3cc(N4CCOCC4)ccc3-n3nncc3C2)c1	none
CN=C(SCc1cc2c(cc1Cl)OCO2)c1c(O)n(C)c(=O)n(C)c1=O	none
CN1C(=O)NC(=O)/C(=C/c2ccc([N+](=O)[O-])s2)C1=O	PRMT1 FP inh 31 | PRMT1 confirm 58
COc1ccc2c(c1OC)C(=O)OC2c1c(O)n(C2CCCCC2)c(=O)[nH]c1=O (stereo not drawn)	PRMT1 FP inh 23
CC1CN1P(=O)(Oc1ccccc1)N1CC1C (stereo not drawn)	none
Nc1ccc2ccc3cccc[n+]3c2c1	PRMT1 FP inh 175 | PRMT1 confirm 150
C/C=C/CC#N	none
C/C(=N\N(C)c1ccccc1)c1c(O)[nH]c(=O)[nH]c1=O	none
CC(C)C[C@H](NP(=O)(O)O[C@@H]1O[C@@H](C)[C@H](O)[C@@H](O)[C@H]1O)C(=O)N[C@@H](Cc1c[nH]c2ccccc12)C(=O)O	none
CC(C)Nc1ccc(Nc2ccccc2)cc1	PRMT1 FP inh 25 | PRMT1 confirm 70
COC(=O)C1=C(c2ccc(OCc3ccccc3)cc2)C[C@@H]2CC[C@H]1N2C(=O)NCc1cccc(C(F)(F)F)c1	none
O=C(C[N+]12CCC(CC1)C(CO)C2)c1ccc([N+](=O)[O-])cc1 (stereo not drawn)	UHRF1 MBD2 ctr 29
CCN1C(=O)NC(=O)/C(=C\c2ccc(N3CCOCC3)cc2OC)C1=O	PRMT1 FP inh 21
O=c1cccc2n1CC1CC2CN(c2nc(N3CCCCC3)nc(N3CCCCC3)n2)C1 (stereo not drawn)	none
Cc1cc(/C=C2/C(=O)NC(=O)N(C)C2=O)c(C)n1-c1ccccc1	none
O=CC(Br)P(=O)(N1CCOCC1)N1CCOCC1 (stereo not drawn)	PRMT1 FP inh 26 | PRMT1 confirm 31
Cc1cccc(N2C(=O)NC(=O)/C(=C/c3cc4c(cc3[N+](=O)[O-])OCO4)C2=O)c1	PRMT1 FP inh 28 | PRMT1 confirm 55
COc1ccc(/C=C2\C(=O)NC(=O)N(CCC3=CCCCC3)C2=O)c(OC)c1	none
CCN1CCN(c2cc(N3CCCC3)c(F)cc2[N+](=O)[O-])CC1	none
COc1cc(N2CCOCC2)ccc1/C=C1\C(=O)NC(=O)N(C2CCCCC2)C1=O	PRMT1 FP inh 26 | PRMT1 confirm inactive
Cc1cc2c(C(F)(F)F)cc(=O)oc2c2c1NCCC2	PRMT1 FP inh 38 | PRMT1 confirm 58
O=C1NC(=O)C2(Cc3cc([N+](=O)[O-])ccc3N3CCN(C(=O)c4ccccc4)CC32)C(=O)N1 (stereo not drawn)	none
c1cnc(N2CCNCC2)nc1	none
N#Cc1ccccc1Cn1cc(C(=O)c2ccco2)c2ccccc21	none
CCOC(=O)C1SC2(C(F)(F)F)CC1(O)c1c(C)cc(C)nc1O2 (stereo not drawn)	PRMT1 FP inh 73 | PRMT1 confirm 63
CN1OC[C@@H]2CN[C@H](c3ccc(Br)cc3)C[C@@H]21	none
S=P(NCCNP(=S)(N1CC1)N1CC1)(N1CC1)N1CC1	PRMT1 FP inh 58 | PRMT1 confirm inactive
Cc1ccc(CN2CCC3CCC(C3)C2)c(O)c1 (stereo not drawn)	none
O=[N+]([O-])c1ccc(N2CCCCCC2)c2nonc12	PRMT1 FP inh 89 | PRMT1 confirm 95
O=[N+]([O-])c1ccc(N2CCCCC2)c2ncccc12	none
Cc1cc(C(=O)OC(C)C(=O)Nc2ccccc2)c(C)n1C1CC1 (stereo not drawn)	none
COc1cc(/C=C2\C(=O)NC(=O)N(CCc3ccc(F)cc3)C2=O)ccc1O	PRMT1 FP inh 24
COC(=O)N(c1ccccc1)P1(=S)OCCO1	PRMT1 FP inh 30 | PRMT1 confirm 44
Nc1ccccc1Cl	none
Cn1cccc1/C=C1/C(=O)NC(=S)N(Cc2ccc(F)cc2)C1=O	PRMT1 FP inh 27 | PRMT1 confirm 65
CC1CN1P(=S)(c1ccccc1)N1CC1C (stereo not drawn)	PRMT1 FP inh 36 | PRMT1 confirm inactive
c1ccc(Cc2cnc(N3CCNCC3)nc2)cc1	PRMT1 FP inh 45 | PRMT1 confirm inactive
O=C(O)c1nn(Cc2ccc(Cl)cc2)c2ccccc12	none
